This is a sample that favours compounds with a hit; in the whole collection about 4.1% have one here.
A1 inh = caspase 3/7 activation in MEF A1-2A-BIM cells, primary screen, A1 inhibitor project, cell-based, luminescence, HTS. Caspase-Glo 3/7 luminescence, 3 h; percent of clofoctol response, vehicle zero. caspase activation, % (concentration not given with the values). actives 0.066% (n = 330,000). AID 2462, 2010;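 active means over half of replicate activation scores above 10%, or exactly half above 10 with the replicate mean above 10; inconclusive means replicate mean below 10 yet half the replicates above 10; inactive means over half of replicates below 10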
Mdm2 MdmX PPI = inhibitors of human Mdm2-MdmX association, primary screen, cell-based, luminescence, split luciferase, SaOS-2, uHTS; actives 3% (n = 330,000); inhibition, % at 8 µM; Protein Mdm4 (Homo sapiens) + E3 ubiquitin-protein ligase Mdm2 (Homo sapiens), …; SaOS-2 split-luciferase Mdm2/MdmX complementation;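 active means inhibition of at least 50% at 8 µM in the primary screen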
CSC inhib = cancer stem cell viability inhibitors, primary screen, luminescence | cancer stem cell-like cells viability | inhibition, % at 7.5 µM | actives 1.1% (n = 300,000) | AID 2717, 2010; in the data active means inhibition above about 75%; inconclusive means no clear call, values can overlap the other calls; tested in HMLE shEcad cells
Beta apoptosis = inhibitors of cytokine-induced beta cell apoptosis, primary screen, luminescence | protection from apoptosis, % (test concentration not listed) | AID 435005, 2010 | actives 0.8% (n = 300,000) | INS-1E cytokine-induced death, ATP luminescence, 48 h; percent of positive-control rescue, neutral wells zero;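 active means Every replicate reaches about 75%, or at least half do and their mean reaches it too, limit read from the data; inconclusive means At least half of replicates reach the limit but their mean does not; inactive means Under half of replicates reach the limit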;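 further: 0% = cytokine-treated negative control wells and 100% = positive control rescue; higher means more ATP so stronger rescue from cytokine killing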
aSyn UTR inh = MLPCN primary screen, SNCA 5' untranslated region. alpha-synuclein 5'UTR reporter, inhibitor activity. inhibition, % (tested at 7.5 µM). actives 0.82% (n = 300,000). AID 1813, 2009; in the data active means inhibition above about 60%; inconclusive means no clear call, values can overlap the other calls;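 further: H4 neuroglioblastoma cells stably carrying SNCA 5'UTR luciferase fusion; 0% = DMSO wells and 100% = positive control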
Starred values were filed as active, the others as inactive; ? = inconclusive; . = no result shown.

SMILES	A1 inh	Mdm2 MdmX PPI	CSC inhib	Beta apoptosis	aSyn UTR inh
Cc1cc(C)n(-c2nc3c(c(=O)[nH]c(=O)n3C)n2CC(O)COc2ccc(Cl)cc2Cl)n1 (stereo not drawn)	0	46	46	49	73*
Cc1nnc(SCC(=O)c2cc(C)n(-c3c(C)n(C)n(-c4ccccc4)c3=O)c2C)s1	0	6	6	-3	3
CC(=O)Nc1ccc(C#Cc2ccc(NC(C)=O)cc2)cc1	0	38	32	-5	74*
COc1ccc(OC)c(-c2nc(C(=O)NCC3CCCO3)cc3c2[nH]c2ccccc23)c1 (stereo not drawn)	0	34	-14	-2	9
O=C(N/N=C/c1cccc([N+](=O)[O-])c1)c1c[nH]c2ccccc12	-1	7	-5	15	-124
O=C(/C=C/c1cccs1)NC(=S)NNC(=O)c1ccccc1O	0	35	.	31	103*
CN(C)c1cc[n+](CC(=O)Nc2ccc(Oc3ccccc3)cc2)cc1	0	45	-5	91*	49
COc1cc2c(cc1NC(=O)Nc1ccc(C)cc1)oc1ccccc12	0	8	88*	7	-49
CC1CCCCN1Cc1nc2c(c(=O)n(C)c(=O)n2C)n1Cc1c(F)cccc1Cl (stereo not drawn)	0	28	77*	14	.
C=CCn1c(O)c(N=NC(=S)Nc2ccccc2C)c2cc(S(=O)(=O)N3CCOCC3)ccc21	0	39	31	55	80*
C=C1CCC(OC(C)=O)C2(C)CCC3C(C)C(=O)OC3C12O (stereo not drawn)	1	30	.	.	-21
CN1CCN(/N=C/c2ccc(N(c3ccccc3)c3ccccc3)cc2)CC1	0	29	86*	2	71*
Cc1cccc(OCCn2c(=S)[nH]c3ccccc32)c1	-1	-7	13	1	5
O=C(CCCCCCCCCCC(=O)NCc1cccnc1)NCc1cccnc1	1	11	72	112*	-13
O=C(COC(=O)CN1C(=O)C2CCCCC2C1=O)NCc1ccc(Cl)cc1Cl (stereo not drawn)	-1	0	.	-6	.
O=C(Cc1cccc2ccccc12)Nc1ccc(-c2cc3ccccc3oc2=O)cc1	1	46	5	-3	65*
CC1=C(C#N)C(C(F)(F)F)(C(F)(F)F)N=C(c2ccco2)N1	0	18	-13	101*	15
COC(=O)N/N=C/c1ccc([N+](=O)[O-])s1	0	18	-16	-9	-142
COc1cc(/C=N/NC(N)=S)ccc1OCC(=O)Nc1ccc(C)cc1	1	-14	1	-6	-26
O=C(Nc1nc2cc3c(cc2s1)OCO3)c1ccco1	.	.	.	.	80*
COc1ccc(C(=O)Nc2ccc3[nH]ccc3c2)cc1	-7	-65	32	8	66*
COc1ccccc1N1CCN(C(=O)c2ccc3c(c2)NC(=O)C(CSCc2ccccc2C)N3)CC1 (stereo not drawn)	1	8	-2	-7	-11
CCOc1ccc2nc(NCCO)[nH]c2c1	0	-46	-25	2	5
COc1ccc(Cl)cc1NC(=O)c1sc2nc(C)nc(N3CCOCC3)c2c1C	-2	45	8	24	36
COc1cnc(-c2ccccn2)nc1Sc1c(Cl)cccc1Cl	0	29	-24	45	30
SMILES	A1 inh	Mdm2 MdmX PPI	CSC inhib	Beta apoptosis	aSyn UTR inh
COc1ccc(-c2nn(Cc3ccccc3)cc2C(=O)N2CCN(c3ccccn3)CC2)cc1OC	0	23	-3	-8	.
COc1ccc(-n2nc(C(=O)NCC(=O)NCc3ccc(F)cc3)c3ccccc3c2=O)cc1	0	-12	5	9	13
CCN(CC(=O)NCc1ccco1)S(=O)(=O)c1ccc(OC)cc1	2	-28	-8	4	-3
CCN(C(=O)COC(=O)c1cc(OC)ccc1Br)C1CCS(=O)(=O)C1 (stereo not drawn)	0	15	6	-4	.
Cc1c(C)n2c(SCC(=O)N3CCCCC3)nnc2[nH]c1=O	0	11	-9	-1	5
Cc1cccc(Nc2nc(NCc3ccco3)c3ccccc3n2)c1	0	.	113*	91*	-9
C=CCn1cc(/C=N/Nc2nc3ccccc3[nH]2)c2ccccc21	-1	37	92*	109*	-195
Cc1ccc(N2NC(=O)/C(=C\c3cc4c(cc3[N+](=O)[O-])OCO4)C2=O)cc1C	0	.	88*	3	-37
COc1cc(/C=N\NC(=O)c2ccc(-c3ccccc3)cc2)cc(OC)c1O	0	13	-27	39	-33
COc1ccc(Cc2nnc(N/N=C/c3ccc(Br)cc3)[nH]c2=O)cc1OC	-1	24	4	6	12
N#Cc1ccccc1S(=O)(=O)N1CCNS(=O)(=O)c2ccccc21	.	-10	.	.	.
c1ccc(Cn2nnc3c(NCc4ccc5c(c4)OCO5)nc(C4CC4)nc32)cc1	1	48	-16	14	8
Cc1c(C(=O)N/N=C/C(C)C)[nH]c2c([N+](=O)[O-])cccc12	-2	-5	.	-7	68*
O=C(Nc1ccccn1)c1cc(-c2cccnc2)nc2ccc(Br)cc12	3	43	13	3	62*
O=C(Nc1nnc(SCc2ccccn2)s1)C1CC(=O)N(c2ccc(F)cc2)C1 (stereo not drawn)	0	4	-7	-5	2
O=C(C1CCCN(c2ncnc3c2nc2n3CCCCC2)C1)N1CCN(c2ccccc2)CC1 (stereo not drawn)	1	24	3	8	-148
O=C(N/N=C/c1cc([N+](=O)[O-])ccc1Cl)c1cnccn1	0	46	58	8	81*
CCOC(=O)C(C(=O)OCC)C(Nc1ccc(Br)cc1)c1ccccc1 (stereo not drawn)	2	-8	75*	-6	-41
NC(=S)N/N=C/c1ncc(C(F)(F)F)cc1Cl	0	47	91*	65	61
CN(C)CCCN(C(=O)c1ccc2c(c1)CCCC2)c1nc2ccc(F)cc2s1	0	38	.	11	-157
CCc1ccc(CN(C)C(=O)c2cc(COc3cccc4cnccc34)on2)cc1	0	19	0	78*	21
CCCCC[n+]1cccc2c3ccccc3ccc21	0	50	13	110*	26
Cc1ccc(N2CC(C(=O)Nc3nnc(SCC(=O)N4CCOCC4)s3)CC2=O)cc1 (stereo not drawn)	1	-5	-13	-4	1
Cc1ccc2c(c1)[nH]c1c(N3CCN(Cc4ccccc4)CC3)ncnc12	0	22	13	113*	-21
Cc1cc(C=C2C(=O)c3ccccc3C2=O)c(C)n1-c1ccc(C(=O)O)cc1	-1	5	4	-3	7
Nc1nonc1-n1nnc(C(=O)N/N=C/c2ccc(O)cc2)c1COc1ccc(F)cc1	0	23	-3	-6	-4
O=C(/C=C/c1ccc2c(c1)OCO2)Nc1nc(-c2ccc(F)cc2F)cs1	0	16	95*	42	-8
N#Cc1ccc(-c2ccc(Cl)cc2)nc1SCC(=O)c1cccc(Cl)c1	-1	31	10	91*	-81
